This experiment relates to Plasmodium falciparum NF54/iGP1_RE9H ulg8 stage V gametocytes. The experiment in a line: gametocyte viability (luciferase signal relative to DMSO control) (% of DMSO control); higher = less gametocytocidal activity, active = 50 or less. As to conditions: exposure time: 72 h. The essentials: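 In 96-well plates holding nanolitre spots of compound (10 mM DMSO stocks), NF54/iGP1_RE9Hulg8 stage V gametocytes from day 12 were added at ~2.5% gametocytemia and 3% hematocrit in medium with 0.5% Albumax II, giving single wells at 10 µM or 1 µM. Incubation lasted 72 h at 37 °C. Each 90 µl sample then received 10 µl D-luciferin (30 mg/ml) before luminescence reading on an IVIS Lumina II, and viability was normalized to the mean of DMSO vehicle wells on the same plate.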

“And” between values parts separate entries of the source, which are not always exact repeats. Equal entries are not always repeated. Structures can show the parent of a compound that is named as a salt. A number with no mark means an inactive call.

For the compound `CCN1CCN(Cc2ccc(-c3cc4c(N[C@H](C)c5ccccc5)ncnc4[nH]3)cc2)CC1`, the gametocyte viability was 96.1 (concentration: 1 µM) and 52.6 (concentration: 10 µM).
Consider `O=c1cc(N2CCOCC2)oc2c(-c3ccccc3)cccc12`, for which the gametocyte viability is, setting by setting: (concentration: 1 µM) 105 and 79.5; (concentration: 10 µM) 103 and 92.
As to `CC(C)(C)c1cc(NC(=O)Nc2ccc(-c3cn4c(n3)sc3cc(OCCN5CCOCC5)ccc34)cc2)no1` [Quizartinib (AC220)], the gametocyte viability by setting is: (concentration: 1 µM) 97.7; (concentration: 10 µM) 85.9.
For `CNC(=O)CN1CCC(Oc2cc3c(Nc4cccc(Cl)c4F)ncnc3cc2OC)CC1`, in that order: 103 and 106.
For `N=C(N)NC(=N)NCCc1ccccc1` [Phenformin hydrochloride], in that order: 99.9 and 111.
The like results for `Nc1nc(Nc2ccc(S(N)(=O)=O)cc2)nn1C(=O)c1c(F)cccc1F` were, in that order, 101 and 85.9.
As for `O=C(Cc1ccc(-c2ccc(OCCN3CCOCC3)cc2)cn1)NCc1ccccc1`, the gametocyte viability (concentration: 1 µM) is 99.7 and the gametocyte viability (concentration: 10 µM) is 113.
Take `CN(c1ncccc1CNc1nc(Nc2ccc3c(c2)CC(=O)N3)ncc1C(F)(F)F)S(C)(=O)=O`: the gametocyte viability runs as follows: (concentration: 1 µM) 117; (concentration: 10 µM) 112.
`S=C(NCc1ccc2c(c1)OCO2)N1CCN(c2ncnc3c2oc2ccccc23)CC1` [Amuvatinib (MP-470)]: the gametocyte viability by setting is: (concentration: 1 µM) 98.1; (concentration: 10 µM) 110.
The like results for `Cc1cnc(NC(=O)Nc2cc(Br)c(C)cc2OC[C@@H]2CNCCO2)cn1` were, in that order, 102 and 113.
The like results for `O=C(O)c1cc(NCc2cc(O)ccc2O)ccc1O` [2-Hydroxy-5-(2,5-dihydroxybenzylamino)benzoic acid] were, in that order, 103 and 109.
The like results for `Cc1nc(N)sc1-c1ccnc(Nc2ccc(N3CCOCC3)cc2)n1` were, in that order, 107 and 108.
`CN1CCN(CCOc2cc(OC3CCOCC3)c3c(Nc4c(Cl)ccc5c4OCO5)ncnc3c2)CC1` [Saracatinib (AZD0530)]: the gametocyte viability (concentration: 1 µM) was 94.4 and the gametocyte viability (concentration: 10 µM) was 92.2.
The like results for `COc1cc(OC)c(/C=C/S(=O)(=O)Cc2ccc(OC)c(NCC(=O)O)c2)c(OC)c1` were, in that order, 93.4 and 101.
Consider `O=C(NOCC1CC1)c1ccc(F)c(F)c1Nc1ccc(I)cc1Cl`, for which the gametocyte viability by setting is: (concentration: 1 µM) 93.2; (concentration: 10 µM) 98.6.
For `CN([C@@H](Cc1ccc(OS(=O)(=O)c2cccc3cnccc23)cc1)C(=O)N1CCN(c2ccccc2)CC1)S(=O)(=O)c1cccc2cnccc12`, in that order: 93.8 and 81.8.
For the compound `COc1cc(N2CCC(N3CCN(C)CC3)CC2)ccc1Nc1ncc(Cl)c(Nc2ccccc2S(=O)(=O)C(C)C)n1`, the gametocyte viability is, setting by setting: (concentration: 1 µM) 73.9; (concentration: 10 µM) 41.9 (active).
The like results for `CO[C@H]1C[C@@H]2CC[C@@H](C)[C@@](O)(O2)C(=O)C(=O)N2CCCC[C@H]2C(=O)O[C@H]([C@H](C)C[C@@H]2CC[C@@H](OC(=O)C(C)(CO)CO)[C@H](OC)C2)CC(=O)[C@H](C)/C=C(\C)[C@@H](O)[C@@H](OC)C(=O)[C@H](C)C[C@H](C)/C=C/C=C/C=C/1C` [Temsirolimus (Torisel)] were, in that order, 93.9 and 88.4.
The like results for `C[C@@H](Oc1cc(-c2cnn(C3CCNCC3)c2)cnc1N)c1c(Cl)ccc(F)c1Cl` were, in that order, 88.7 and 30.2 (active).
The like results for `CNC(=O)c1cc(Oc2ccc(NC(=O)Nc3ccc(Cl)c(C(F)(F)F)c3)cc2)ccn1` [Sorafenib (Nexavar)] were, in that order, 114 and 115.
Turning to `N#CC(=Cc1ccc(O)c(O)c1)C(=O)NCc1ccccc1`, the gametocyte viability was 95.7 (concentration: 1 µM) and 101 (concentration: 10 µM).
As to `COc1cccc2cc(-c3nc([C@H]4CC[C@H](C(=O)O)CC4)n4ncnc(N)c34)[nH]c12`, the gametocyte viability is, setting by setting: (concentration: 1 µM) 108; (concentration: 10 µM) 109.
The like results for `CC(C)c1cc(/C=C(\C#N)C(=O)NCCCc2ccccc2)cc(C(C)C)c1O` were, in that order, 99.4 and 97.2.
The like results for `C[C@@H]1CCN(C(=O)CC#N)C[C@@H]1N(C)c1ncnc2[nH]ccc12` were, in that order, 107 and 110.
`O=C(Nc1ccc(OC(F)(F)F)cc1)c1sccc1NCc1ccnc2ccccc12`: the gametocyte viability is 96.9 (concentration: 1 µM) and 86.6 (concentration: 10 µM).
For `CO[C@H]1C[C@@H]2CC[C@@H](C)[C@@](O)(O2)C(=O)C(=O)N2CCCC[C@H]2C(=O)O[C@H]([C@H](C)C[C@@H]2CC[C@@H](O)[C@H](OC)C2)CC(=O)[C@H](C)/C=C(\C)[C@@H](O)[C@@H](OC)C(=O)[C@H](C)C[C@H](C)/C=C/C=C/C=C/1C` [Rapamycin], in that order: 97.3 and 97.3.
Regarding `CN(C)C1CCN(C(=O)c2ccc(NC(=O)Nc3ccc(-c4nc(N5CCOCC5)nc(N5CCOCC5)n4)cc3)cc2)CC1`, the gametocyte viability is 102 (concentration: 1 µM) and 107 (concentration: 10 µM).
`CNC(=O)c1cc(Oc2ccc(NC(=O)Nc3cc(C(C)(C)C)nn3-c3ccc4ncccc4c3)c(F)c2)ccn1` [DCC-2036 (Rebastinib)]: the gametocyte viability is, setting by setting: (concentration: 1 µM) 103; (concentration: 10 µM) 107.
For `Cn1c(Nc2ccc(C(F)(F)F)cc2)nc2cc(Oc3ccnc(-c4ncc(C(F)(F)F)[nH]4)c3)ccc21`, in that order: 103 and 104.

Source of the values: the supplement of paper PMC12297408.
